Data published in article PMC8384837, “Expanding the binding specificity for RNA recognition by a PUF domain”.
Numbering of substitutions follows the chain as printed.

How the values were obtained:
Test in all cases: yeast three-hybrid, YBZ-1, SC-Leu-His + 0.5 mM 3-AT, 4 days
Conditions in all cases: tags: N-Gal4 AD-HA kept; label: inside an RPR1-promoter hybrid RNA with tandem MS2 sites; ssRNA
[1] = target: PUM1 PUF domain R4-CFP (Homo sapiens, UniProt Q14671 828-1176, N971C;H972F;Q975P)
Procedure, shortened: (§1)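 Repeat regions from input (SC-Leu) and selection (SC-Leu-His + 0.5 mM 3-AT) plates were PCR-amplified and Illumina-sequenced after four days of growth. The cells were strain YBZ-1 with a LexA–MS2 coat fusion and a HIS3 reporter, co-expressing Pumilio-1 PUF domain libraries and matching RNA elements from a centromeric plasmid. The interaction score is the log change in variant frequency from input to selection, taken in log2 with a pseudocount of 1 for absent variants.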

[2] = target: PUM1 PUF domain R4-LNA (Homo sapiens, UniProt Q14671 828-1176, N971L;H972N;Q975A)
Procedure, shortened: as §1

[3] = target: PUM1 PUF domain R3-VHW (Homo sapiens, UniProt Q14671 828-1176, C935V;R936H;Q939W)
Procedure, shortened: as §1

[4] = target: PUM1 PUF domain R3-VWF (Homo sapiens, UniProt Q14671 828-1176, C935V;R936W;Q939F)
Procedure, shortened: as §1

[5] = target: PUM1 PUF domain R5-KSL (Homo sapiens, UniProt Q14671 828-1176, C1007K;R1008S;Q1011L)
Procedure, shortened: as §1

[6] = target: PUM1 PUF domain R8-LYA (Homo sapiens, UniProt Q14671 828-1176, N1122L;Q1126A)
Procedure, shortened: as §1

[7] = target: T1, PUM1 PUF domain R6-HRK (Homo sapiens, UniProt Q14671 828-1176, N1043H;Y1044R;Q1047K)
T1 sequence: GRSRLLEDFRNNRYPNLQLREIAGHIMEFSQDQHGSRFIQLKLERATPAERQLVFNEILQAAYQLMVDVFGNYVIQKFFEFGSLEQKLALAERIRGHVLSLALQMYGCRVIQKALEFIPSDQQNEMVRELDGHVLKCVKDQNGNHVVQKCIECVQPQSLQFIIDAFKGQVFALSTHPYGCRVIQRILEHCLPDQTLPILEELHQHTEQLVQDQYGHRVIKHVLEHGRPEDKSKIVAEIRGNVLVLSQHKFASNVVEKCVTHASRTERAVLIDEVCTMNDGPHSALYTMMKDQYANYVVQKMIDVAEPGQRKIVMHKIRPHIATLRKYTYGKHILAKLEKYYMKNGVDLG
Procedure, shortened: as §1

[8] = target: T2, PUM1 PUF domain R6-FWL (Homo sapiens, UniProt Q14671 828-1176, N1043F;Y1044W;Q1047L)
T2 sequence: T1 sequence with H216F, R217W, K220L
Procedure, shortened: as §1

[9] = target: PUM1 PUF domain R3-CRH (Homo sapiens, UniProt Q14671 828-1176, Q939H)
Procedure, shortened: as §1

[10] = target: PUM1 PUF domain R5-PRG (Homo sapiens, UniProt Q14671 828-1176, C1007P;Q1011G)
Procedure, shortened: as §1

[11] = target: PUM1 PUF domain R5-RRV (Homo sapiens, UniProt Q14671 828-1176, C1007R;Q1011V)
Procedure, shortened: as §1

[12] = target: PUM1 PUF domain R7-GRR (Homo sapiens, UniProt Q14671 828-1176, S1079G;N1080R;E1083R)
Procedure, shortened: as §1

[13] = target: PUM1 PUF domain R1-RSV (Homo sapiens, UniProt Q14671 828-1176, S863R;R864S;Q867V)
Procedure, shortened: as §1

[14] = target: PUM1 PUF domain R1-GLQ (Homo sapiens, UniProt Q14671 828-1176, S863G;R864L)
Procedure, shortened: as §1

GGCUAGAACUAGUGGAUCCCCCGGCGCCCGGCGGCUCGAGCCCGGGUAAGUGUAUAUAGUCUGCAUGCCGCCGGGCGCCAUGCCUGCAGGUCGACUCUAGAAAACAUG
binding signal [1]: 6.56 log2 enrichment (interaction score) | binding signal [2]: 2.84 log2 enrichment (interaction score)

GGCUAGAACUAGUGGAUCCCCCGGCGCCCGGCGGCUCGAGCCCGGGUAAGUGUAAAUAGUCUGCAUGCCGCCGGGCGCCAUGCCUGCAGGUCGACUCUAGAAAACAUG
binding signal [3]: 3.99 log2 enrichment (interaction score) | binding signal [4]: 5.2 log2 enrichment (interaction score) | binding signal [5]: 0.96 log2 enrichment (interaction score) | binding signal [1]: 5.06 log2 enrichment (interaction score) | binding signal [6]: 1.25 log2 enrichment (interaction score) | binding signal [7]: 2.98 log2 enrichment (interaction score) | binding signal [8]: 5.31 log2 enrichment (interaction score) | binding signal [9]: 3.86 log2 enrichment (interaction score) | binding signal [10]: 3.3 log2 enrichment (interaction score) | binding signal [11]: 2.01 log2 enrichment (interaction score)

GGCUAGAACUAGUGGAUCCCCCGGCGCCCGGCGGCUCGAGCCCGGGUAAGUGAAAAUAGUCUGCAUGCCGCCGGGCGCCAUGCCUGCAGGUCGACUCUAGAAAACAUG
binding signal [8]: 5.88 log2 enrichment (interaction score)

GGCUAGAACUAGUGGAUCCCCCGGCGCCCGGCGGCUCGAGCCCGGGUAAGCGUAAAUAGUCUGCAUGCCGCCGGGCGCCAUGCCUGCAGGUCGACUCUAGAAAACAUG
binding signal [6]: 2.77 log2 enrichment (interaction score)

GGCUAGAACUAGUGGAUCCCCCGGCGCCCGGCGGCUCGAGCCCGGGUAAGUCUAAAUAGUCUGCAUGCCGCCGGGCGCCAUGCCUGCAGGUCGACUCUAGAAAACAUG
binding signal [12]: 2.81 log2 enrichment (interaction score)

GGCUAGAACUAGUGGAUCCCCCGGCGCCCGGCGGCUCGAGCCCGGGUAAGUGUACAUAGUCUGCAUGCCGCCGGGCGCCAUGCCUGCAGGUCGACUCUAGAAAACAUG
binding signal [1]: 2.19 log2 enrichment (interaction score)

GGCUAGAACUAGUGGAUCCCCCGGCGCCCGGCGGCUCGAGCCCGGGUAAGUGUAAGUAGUCUGCAUGCCGCCGGGCGCCAUGCCUGCAGGUCGACUCUAGAAAACAUG
binding signal [4]: 2.09 log2 enrichment (interaction score)

GGCUAGAACUAGUGGAUCCCCCGGCGCCCGGCGGCUCGAGCCCGGGUAAGUGUAAAUUGUCUGCAUGCCGCCGGGCGCCAUGCCUGCAGGUCGACUCUAGAAAACAUG
binding signal [13]: 2.17 log2 enrichment (interaction score) | binding signal [14]: 2.93 log2 enrichment (interaction score)
